Source: PMC4336329 (PLoS ONE, 2015)
The whole screen tested about 310,000 compounds, of which about 14,000 (4.5%) showed an effect of 50% or more. The effect is printed as a negative number. The sample holds strong results, similar compounds and a random draw of the others, so the mix is not that of the screen.

molecular target: human ether-à-go-go-related gene (hERG) potassium channel (human, UniProt Q12809); assay: primary screen, population patch clamp on CHO cells stably expressing hERG; higher = less effect of the substance
Sequence (Q12809 whole entry, looked up): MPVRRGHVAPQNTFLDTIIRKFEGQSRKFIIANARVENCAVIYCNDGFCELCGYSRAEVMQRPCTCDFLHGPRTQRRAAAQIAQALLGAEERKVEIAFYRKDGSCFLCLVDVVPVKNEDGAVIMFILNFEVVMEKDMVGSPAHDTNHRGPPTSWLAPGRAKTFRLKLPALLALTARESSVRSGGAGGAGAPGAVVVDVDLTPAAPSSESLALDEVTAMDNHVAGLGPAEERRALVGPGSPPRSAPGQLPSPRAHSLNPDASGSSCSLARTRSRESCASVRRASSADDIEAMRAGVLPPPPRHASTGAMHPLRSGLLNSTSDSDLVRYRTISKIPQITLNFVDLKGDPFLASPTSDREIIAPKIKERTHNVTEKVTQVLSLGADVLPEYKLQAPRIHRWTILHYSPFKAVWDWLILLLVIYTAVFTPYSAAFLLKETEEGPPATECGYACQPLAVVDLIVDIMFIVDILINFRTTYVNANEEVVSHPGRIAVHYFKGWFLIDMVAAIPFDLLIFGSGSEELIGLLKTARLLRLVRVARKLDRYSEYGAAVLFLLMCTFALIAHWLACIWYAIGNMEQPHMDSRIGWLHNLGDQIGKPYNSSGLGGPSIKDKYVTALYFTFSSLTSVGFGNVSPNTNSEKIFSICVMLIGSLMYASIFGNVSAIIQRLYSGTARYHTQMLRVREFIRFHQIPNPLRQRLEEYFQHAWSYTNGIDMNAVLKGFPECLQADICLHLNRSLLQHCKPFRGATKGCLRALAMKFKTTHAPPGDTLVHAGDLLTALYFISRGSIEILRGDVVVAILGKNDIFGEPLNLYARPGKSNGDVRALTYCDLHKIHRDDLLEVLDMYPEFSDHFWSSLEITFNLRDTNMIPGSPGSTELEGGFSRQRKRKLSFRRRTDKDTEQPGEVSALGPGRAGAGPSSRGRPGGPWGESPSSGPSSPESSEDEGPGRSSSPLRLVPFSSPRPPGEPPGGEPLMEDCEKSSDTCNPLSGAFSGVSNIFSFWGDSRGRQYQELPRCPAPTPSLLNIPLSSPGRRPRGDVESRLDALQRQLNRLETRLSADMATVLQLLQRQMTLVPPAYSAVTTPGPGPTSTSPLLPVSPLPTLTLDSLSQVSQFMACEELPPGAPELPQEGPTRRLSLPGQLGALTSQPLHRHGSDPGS
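Note: peak tail current of the secondary pulse compared with the same well before compound.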

In order of falling “hERG current change (%, negative = inhibition) at 10uM” value:
1. CCc1nnc(NC(=O)CSc2nnc(C(C)NC(=O)c3ccccc3)n2C)s1 (stereo not drawn)  29.3%
2. CC(C)N1CCN(Cc2ccc(Sc3nncn3C)o2)CC1CCO (stereo not drawn)  22.9%
3. CC(C)N1CCC(N2CCN(Cc3cccnc3)CC2CCO)CC1 (stereo not drawn)  20.3%
4. Cc1cc(NC(=O)CSc2nc3ccccc3n2CC(C)C)no1  19.2%
5. Cc1cc(C(=O)N/N=C/c2cc(Br)c(Br)o2)n[nH]1  16%
6. CCC1(CC)C(=O)N(C)C(=O)NC1=Nc1ccccc1  15.8%
7. O=C(c1ccccc1Br)N1N=C(c2ccccc2)CC1c1ccccc1F (stereo not drawn)  15.7%
8. COc1cccc(C(=O)NNC(=O)C2CCCO2)c1 (stereo not drawn)  15.3%
9. COc1ccc(C(=O)NC(C)c2nnc(SCC(=O)NC3=NCCS3)n2C)cc1 (stereo not drawn)  15.3%
10. Cc1cc(C)n(Cc2ccc(Cl)cc2Cl)c(=O)c1S(=O)(=O)c1ccccc1  14.7%
11. Cc1ccc(-c2cccc(CN3CCN(C(C)C)C(CCO)C3)c2)o1 (stereo not drawn)  13.4%
12. COc1ccccc1N1CCN(C2CCCN(C(=O)CCn3cncn3)C2)CC1 (stereo not drawn)  13%
13. CS(=O)(=O)N1CCC(C(=O)Nc2ccc(C(F)(F)F)cc2)CC1  12.4%
14. COc1ccc(CCNC(=O)C/C(C)=N/NC(=O)C23CC4CC(CC(C4)C2)C3)cc1OC  11.7%
15. Cn1c(SCC(=O)Nc2nc3ccccc3s2)nnc1-c1ccccc1  10.3%
16. O=C(Cn1nnc(-c2ccccc2NC(=O)c2ccccc2F)n1)NCc1ccco1  10.1%
17. CC(C)N1CCC(N2CCN(CCCc3ccccc3)CC2CCO)CC1 (stereo not drawn)  10.1%
18. COc1cc(NC(=O)CSc2nnc3n2C(C)(C)Cc2ccccc2-3)cc(OC)c1  10%
19. COc1ccc(CCNC(=O)C2CCN(S(=O)(=O)c3ccc(NC(C)=O)cc3)CC2)cc1OC  9.83%
20. O=C(O)CNC(=O)c1ccccc1Br  9.63%
21. COC(=O)CN(c1cccc(C(C)=O)c1)S(C)(=O)=O  9.02%
22. Cn1c(CNC(=O)OC(C)(C)C)nnc1SCC(=O)N1CCOCC1  8.91%
23. O=C(COC(=O)c1cnccn1)Nc1ccc2c(c1)OCO2  7.23%
24. CCn1c(SCC(=O)Nc2ccc3c(c2)OCO3)nnc1-c1ccccc1O  7.21%
25. Cc1nc(-c2ccc(C(=O)Nc3cccc(Br)c3)cc2)cs1  7.02%
26. CCC(C)(C)n1nnnc1C(c1ccc2ncccc2c1)N1CCCCCC1 (stereo not drawn)  6.75%
27. Nc1cc(=O)[nH]c(SCC(=O)Nc2ccccc2Sc2ccccc2)n1  6.15%
28. CC1CCCCN1S(=O)(=O)c1ccc(S(=O)(=O)N2CCCC2)cc1 (stereo not drawn)  5.9%
29. Cc1ccc(-n2c(SCC(=O)Nc3ccc4c(c3)OCO4)nnc2-c2ccccn2)cc1  4.28%
30. Cc1c(Cl)cccc1N1C(=O)C2ON(c3ccccc3)C(c3cccnc3)C2C1=O (stereo not drawn)  4.12%
31. COC(=O)CSc1nnc2n1C(C)(C)Cc1ccccc1-2  3.46%
32. O=C(COC(=O)c1cccnc1Cl)Nc1ccc2c(c1)OCO2  2.28%
33. O=C(CSc1nnc(-c2ccccn2)n1-c1ccccc1)Nc1ccc2c(c1)OCO2  1.81%
34. CN(C(=O)COC(=O)c1cc(F)c(F)cc1Cl)c1ccccc1  0.987%
35. CCN(CC)CCN1C(=O)C(=O)/C(=C(/O)c2ccc(OC(C)C)cc2)C1c1cccs1 (stereo not drawn)  0.529%
36. O=C(c1ccc(C(F)(F)F)cc1)C1CCCN(C(=O)CN2CCCC2=O)C1 (stereo not drawn)  0.525%
37. CCn1nnnc1SCC(=O)c1ccc(NC(C)=O)cc1  0.37%
38. COc1ccc2nc(NC(=O)CSc3nnc4n3C(C)(C)Cc3ccccc3-4)sc2c1  0.248%
39. CCSc1nnc2n1C(C)(C)Cc1ccccc1-2  0.0135%
40. CN1CCC(NC(=O)Cc2c(F)cccc2Cl)CC1  -1.52%
41. CSc1nc2nc(-c3ccc(F)cc3)c(CCN3CCN(C)CC3)cn2n1  -2.66%
42. Cc1cccc(NC(=O)c2ccc(S(=O)(=O)N3CCCCCC3)cc2)n1  -4.07%
43. C/C=C(\C)CN1CCC(Oc2cccc(C(=O)NCc3ccccn3)c2)CC1  -4.59%
44. Cc1cccc(NC(=O)c2ccc(S(=O)(=O)N3CCCCC3)cc2)n1  -6.69%
45. CCC1=[N+](CC(=O)c2ccc(Br)cc2)CCn2c(C)ccc21.[Br-]  -6.76%
46. CC(C)N1CCC(N2CCN(C/C=C/c3ccccc3)CC2CCO)CC1 (stereo not drawn)  -7.17%
47. Cc1cccc(C(=O)Oc2ccccc2C(=O)N2CCOCC2)c1  -8.06%
48. COc1cc(Nc2cc(C)nc3ncnn23)cc(OC)c1  -8.29%
49. CC(C)N1CCC(N2CCN(Cc3ccc4nsnc4c3)CC2CCO)CC1 (stereo not drawn)  -8.62%
50. Cc1ccc(NC(=O)c2ccc(Cl)c(S(=O)(=O)N3CCCC3)c2)nc1  -8.97%
51. CCc1cccc(NC(=O)C2CCCN2S(=O)(=O)c2ccc3c(c2)n(C)c(=O)c(=O)n3C)c1 (stereo not drawn)  -9.62%
52. CON(C)S(=O)(=O)c1cccc(C(=O)NC2CCSc3ccccc32)c1 (stereo not drawn)  -9.64%
53. CCC(C)(C)n1nnnc1C(c1ccc2ncccc2c1)N1CCCC(C)C1 (stereo not drawn)  -13.6%
54. CC1CCN(C(=O)C2CCN(S(=O)(=O)c3ccc(-n4cnnn4)cc3)CC2)CC1  -13.7%
55. COc1ccc(OC)c(NC(=O)CCNS(=O)(=O)c2cc(Br)cnc2N)c1  -14.9%
56. Cc1ccnc(NC(=O)c2ccc(Cl)c(S(=O)(=O)N3CCCC3)c2)c1  -15.7%
57. COc1ccc(S(=O)(=O)N(CC(=O)N2CCOCC2)c2cc(Cl)ccc2OC)cc1OC  -16.6%
58. Cc1ccnc(NC(=O)c2ccc(S(=O)(=O)N3CCCCC3)cc2)c1  -17.9%
59. CC1CCCCN1S(=O)(=O)c1ccc(NC(=O)c2cccc(-n3cnnn3)c2)cc1 (stereo not drawn)  -18.4%
60. CC(C)(C)n1nnnc1C(c1cccs1)N1CCN(Cc2ccc3c(c2)OCO3)CC1 (stereo not drawn)  -19.4%
61. COCCn1nnnc1C(c1ccccc1)N1CCN(Cc2ccc3c(c2)OCO3)CC1.Cl (stereo not drawn)  -21.6%
62. Cc1ccc(NC(=O)c2ccc(Cl)c(S(=O)(=O)N3CCCCC3)c2)nc1  -23.4%
63. COc1ccc(N2CCN(C(=O)CSc3nnc4n3C(C)(C)Cc3ccccc3-4)CC2)cc1  -23.8%
64. COc1ccc(C(CNC(=O)c2cccc(S(=O)(=O)NCc3ccccc3)c2)N(C)C)cc1 (stereo not drawn)  -24.3%
65. Cc1cccc(NC(=O)c2ccc(Cl)c(S(=O)(=O)N3CCCCCC3)c2)n1  -25.1%
66. CC(C)N1CCC(N2CCN(Cc3ccc4nonc4c3)CC2CCO)CC1 (stereo not drawn)  -27.5%
67. O=C(C1CCN(S(=O)(=O)c2ccc(-n3cnnn3)cc2)CC1)N1CCCCC1  -30.1%
68. CC(C)N1CCN(Cc2ccccc2-c2ccco2)CC1CCO (stereo not drawn)  -35.3%
69. Cc1cccc(NC(=O)c2ccc(C)c(S(=O)(=O)N3CCCCC3)c2)n1  -36.7%
70. COc1ccccc1N1CCN(C(=O)CSc2nnc3n2C(C)(C)Cc2ccccc2-3)CC1  -37.4%
71. CC(C)(C)n1nnnc1C(c1ccc(F)cc1)N1CCN(Cc2ccc3c(c2)OCO3)CC1 (stereo not drawn)  -37.8%
72. CCN1CCN(C(c2ccccc2)c2nnnn2Cc2ccc3c(c2)OCO3)CC1.Cl (stereo not drawn)  -39.1%
73. CC1CCCCN1S(=O)(=O)c1ccc(-n2cnnn2)cc1 (stereo not drawn)  -50.1%
74. CCC(C)(C)n1nnnc1C(c1ccc(C)cc1)N1CCN(Cc2ccc3c(c2)OCO3)CC1 (stereo not drawn)  -50.3%
75. O=C1CCC2S/C(=C/Nc3ccc(C(F)(F)F)cc3)C(=O)N12 (stereo not drawn)  -52.2%
76. CC(C)N1CCN(Cc2ccc(-c3ccccc3Cl)o2)CC1CCO (stereo not drawn)  -54.8%
77. Cc1ccc(NC(=O)c2ccc(Cl)c(S(=O)(=O)N3CCCCCC3)c2)nc1  -57.9%
78. CC1(C)Cc2ccccc2-c2nnc(SCc3ccc(C#N)cc3)n21  -58.9%
79. Cc1cccc(NC(=O)c2ccc(S(=O)(=O)N3CCC(C)CC3)cc2)n1  -59.2%
80. COc1ccc(C(=O)NC(C)c2nnc(SCC(=O)Nc3nc4ccccc4s3)n2C)cc1 (stereo not drawn)  -59.4%
81. Cc1ccc(-c2cccc(CN3CCN(C4CCN(C(C)C)CC4)C(CCO)C3)c2)o1 (stereo not drawn)  -59.4%
82. CC1CCCCN1C(=O)C1CCN(S(=O)(=O)c2ccc(-n3cnnn3)cc2)CC1 (stereo not drawn)  -61.5%
83. CC1(C)Cc2ccccc2-c2nnc(SCC(=O)Nc3ccc4c(c3)OCO4)n21  -63.2%
84. CC(C)N1CCC(N2CCN(Cc3ccc(-c4ccc(Cl)cc4)o3)CC2CCO)CC1 (stereo not drawn)  -64.5%
85. Cc1ccccc1-n1c(SCC(=O)Nc2ccc3c(c2)OCO3)nnc1-c1ccccn1  -65.3%
86. O=C(COC(=O)c1ccccn1)Nc1ccc2c(c1)OCO2  -65.5%
87. CC(C)N1CCC(N2CCN(Cc3ccc(-c4ccccc4Cl)o3)CC2CCO)CC1 (stereo not drawn)  -66.6%
88. CCC(C)(C)n1nnnc1C(c1ccc2ncccc2c1)N1CCN(Cc2ccc3c(c2)OCO3)CC1 (stereo not drawn)  -69.7%
89. Cc1cccc(NC(=O)c2ccc(Cl)c(S(=O)(=O)N3CCCCC3)c2)n1  -71.3%
90. CC1(C)Cc2ccccc2-c2nnc(SCC(=O)N3CCN(c4ccccc4)CC3)n21  -73.7%
91. CC1(C)Cc2ccccc2-c2nnc(SCC(=O)Nc3nc4ccccc4s3)n21  -74.4%
92. Cc1ccc(C(c2nnnn2Cc2cccs2)N2CCN(Cc3ccc4c(c3)OCO4)CC2)cc1 (stereo not drawn)  -75.3%
93. Cc1ccnc(NC(=O)c2ccc(Cl)c(S(=O)(=O)N3CCCCC3)c2)c1  -79.1%
